{
  "source": "PubChem BioAssay AID2227",
  "about": "(Johns Hopkins Ion Channel Center, 2009)",
  "note": "Out of some 310,000 compounds screened, about 1,300 (0.42%) were called active.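 The calls were made as follows: active = B-score of calcium response area above 5 SD of library B-scores, with initial fluorescence ratio within 5 SD of library; inactive = the rest.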 The list comes from a sample in which actives are over-represented; it also holds similar structures and randomly drawn compounds.",
  "data": [
    {"molecular_target": "Short transient receptor potential channel 4 (Mus musculus) (UniProt Q9QUQ5)", "sequence (Q9QUQ5 whole entry, looked up)": "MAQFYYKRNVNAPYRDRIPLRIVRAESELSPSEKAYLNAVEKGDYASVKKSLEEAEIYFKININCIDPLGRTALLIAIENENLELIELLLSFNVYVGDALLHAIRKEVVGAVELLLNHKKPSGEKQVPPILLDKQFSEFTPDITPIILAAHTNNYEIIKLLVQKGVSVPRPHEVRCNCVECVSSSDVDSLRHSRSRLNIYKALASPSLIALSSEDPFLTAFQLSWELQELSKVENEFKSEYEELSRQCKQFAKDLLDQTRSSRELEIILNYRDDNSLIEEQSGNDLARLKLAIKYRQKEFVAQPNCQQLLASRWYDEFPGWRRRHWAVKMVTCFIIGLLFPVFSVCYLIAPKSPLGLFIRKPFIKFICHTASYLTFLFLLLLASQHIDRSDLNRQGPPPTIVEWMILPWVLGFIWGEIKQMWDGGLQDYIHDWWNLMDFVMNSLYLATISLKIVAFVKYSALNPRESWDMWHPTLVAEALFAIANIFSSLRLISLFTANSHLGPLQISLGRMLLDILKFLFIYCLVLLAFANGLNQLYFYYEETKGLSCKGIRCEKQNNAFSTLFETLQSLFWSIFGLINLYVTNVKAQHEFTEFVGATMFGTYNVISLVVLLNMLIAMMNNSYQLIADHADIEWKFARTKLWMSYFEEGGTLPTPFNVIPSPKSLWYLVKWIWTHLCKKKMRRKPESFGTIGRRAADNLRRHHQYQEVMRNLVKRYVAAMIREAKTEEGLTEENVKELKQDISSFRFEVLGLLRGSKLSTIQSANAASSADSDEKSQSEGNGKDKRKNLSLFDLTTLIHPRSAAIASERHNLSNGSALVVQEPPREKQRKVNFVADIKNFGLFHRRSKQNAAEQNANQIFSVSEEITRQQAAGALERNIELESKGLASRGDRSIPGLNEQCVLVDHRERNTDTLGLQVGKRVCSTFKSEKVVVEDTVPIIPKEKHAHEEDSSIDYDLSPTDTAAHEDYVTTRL", "experiment": "positive allosteric modulators of TRPC4, primary screen, cell-based, mouse TRPC4beta, HEK293 mu-opioid, Fluo-4 calcium (AID 2227);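 as to B-score: B-score of integrated fluorescence ratio over time as area under calcium response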", "details": "DAMGO EC20, Fluo-4 Ca2+ flux, at 10 µM; stronger effect = higher value", "values": [
      {"molecule": "O=C1C(=O)N(CCN2CCOCC2)C(c2cccc(Cl)c2)/C1=C(/O)c1ccc2c(c1)OCO2", "note": "(configuration not stated)", "B-score": "inactive"},
      {"molecule": "Cc1sc2nc(SCC(N)=O)n(C)c(=O)c2c1C", "B-score": "29 (active)"},
      {"molecule": "CC(=O)C12CC(C)=C(C)CC1CC1C3CCC4=CC(=O)CCC4(C)C3CCC12C", "note": "(configuration not stated)", "B-score": "11 (active)"},
      {"molecule": "O=S(=O)(NCCCc1ccccc1)c1ccc(Br)cc1", "B-score": "inactive"},
      {"molecule": "COC(=O)c1c(CCl)noc1C(=O)NC(C)C", "B-score": "inactive"},
      {"molecule": "CCCOc1ccccc1C1CC(=O)Nc2cc3c(cc21)OCO3", "note": "(configuration not stated)", "B-score": "14 (active)"},
      {"molecule": "Cc1cc(C(=O)Nc2ccccc2N2CCOCC2)c2ccccc2n1", "B-score": "inactive"},
      {"molecule": "CCC(C)Sc1nc2c(cnn2-c2ccc(F)cc2)c(=O)[nH]1", "note": "(configuration not stated)", "B-score": "inactive"},
      {"molecule": "CC(=O)Nc1ccc(N2CCOCC2)c(C(=O)Nc2cccc(C)c2)c1", "B-score": "inactive"},
      {"molecule": "CN(N)c1nc(N2CCCC2)nc(N2CCCC2)n1", "B-score": "inactive"},
      {"molecule": "COCCNC(=S)N1CCC(NC(=O)C23CC4CC(CC(C4)C2)C3)CC1", "B-score": "inactive"},
      {"molecule": "CC1(C)CC(=O)C(N=Nc2c(F)cccc2F)=C(O)C1", "B-score": "inactive"},
      {"molecule": "COc1ccc(S(=O)(=O)n2cnc3ccccc32)c(C)c1", "B-score": "inactive"},
      {"molecule": "O=C(CN1CCN(c2ncc(C(F)(F)F)cc2Cl)CC1)Nc1ccc2c(c1)OCO2", "B-score": "10 (active)"},
      {"molecule": "CCOC(=O)C1=C(NC(=S)NC(=O)c2ccccc2)c2ccccc2CC1(C)C", "B-score": "25 (active)"},
      {"molecule": "CN(C)CCCNC(=O)/C=C/c1ccc(OCc2c(F)cccc2Cl)cc1", "B-score": "16 (active)"},
      {"molecule": "O=S(=O)(NCCc1ccccc1)c1ccccc1", "B-score": "inactive"},
      {"molecule": "C=CCN(Cc1nc(-c2cc(OC)c3c(c2)OCO3)oc1C)C1CCS(=O)(=O)C1", "note": "(configuration not stated)", "B-score": "inactive"},
      {"molecule": "O=[N+]([O-])c1cc(S(=O)(=O)CCCN2CCOCC2)ccc1F", "B-score": "inactive"},
      {"molecule": "Cc1[nH][nH]c(=O)c1N=Nc1ccccc1", "B-score": "inactive"},
      {"molecule": "CC(C)c1c(C(=O)N/N=C/c2ccc(-c3ccccc3)cc2)nnn1-c1nonc1N", "B-score": "inactive"},
      {"molecule": "C[C@]12C=CC(=O)C=C1CC[C@@H]1[C@@H]2C(=O)C[C@@]2(C)[C@H]1CC[C@]2(O)C(=O)CO", "B-score": "inactive"},
      {"molecule": "COc1ccc(C)cc1NC(=S)N1CCOCC1", "B-score": "inactive"},
      {"molecule": "Cc1c(C(=O)NCCN2C(=O)S/C(=C\\c3cccs3)C2=O)cccc1[N+](=O)[O-]", "B-score": "inactive"},
      {"molecule": "Cc1nn(CC(=O)Nc2ccc(N(C)C)cc2)c(C)c1[N+](=O)[O-]", "B-score": "inactive"},
      {"molecule": "CC(NC(=O)COc1cccnc1[N+](=O)[O-])c1ccc(Cl)cc1Cl", "note": "(configuration not stated)", "B-score": "inactive"},
      {"molecule": "COC(C[C@H](O)CC(=O)COCc1ccccc1)OC", "B-score": "inactive"},
      {"molecule": "CCOC(=O)C1CCCN(CCSc2ccc(C)cc2)C1", "note": "(configuration not stated)", "B-score": "inactive"},
      {"molecule": "CC[C@@H](C)[C@H](NC(=O)CCc1c(C)c2cc3c4c(oc3c(C)c2oc1=O)CCCC4)C(=O)O", "B-score": "inactive"},
      {"molecule": "Cc1cccc(N2CCN(C(=O)c3cnn4c(C(F)F)cc(-c5ccccc5)nc34)CC2)c1C", "B-score": "inactive"},
      {"molecule": "COc1ccccc1NC(=O)c1cc(Cl)nc2ccccc12", "B-score": "inactive"},
      {"molecule": "N#Cc1cc([N+](=O)[O-])ccc1NCC1CCCO1", "note": "(configuration not stated)", "B-score": "inactive"},
      {"molecule": "COc1ccc(/C=C2/S/C(=N/N=C3\\CC4CCC3(C)C4(C)C)NC2=O)cc1", "note": "(configuration not stated)", "B-score": "inactive"},
      {"molecule": "C/C(=N\\N1CCN(Cc2ccc(C)cc2)CC1)c1ccco1", "B-score": "inactive"},
      {"molecule": "O=C(O)c1cc2ccccc2c(=O)s1", "B-score": "inactive"},
      {"molecule": "Cc1cc(NC(=O)CCN2CCN(Cc3ccccc3)CC2)ccc1Br", "B-score": "20 (active)"},
      {"molecule": "COc1ccc(S(=O)(=O)NCCCc2ccccc2)cc1", "B-score": "32 (active)"},
      {"molecule": "NS(=O)(=O)c1ccc(NC(=O)COC(=O)c2cc3ccccc3oc2=O)cc1", "B-score": "inactive"},
      {"molecule": "Cc1cccn2c(=O)c(C=O)c(Nc3ccc(S(N)(=O)=O)cc3)nc12", "B-score": "inactive"},
      {"molecule": "COC(=O)C1=C(C)NC2=C(C(=O)c3ccccc32)C1c1ccc(-c2ccc(C(=O)O)cc2)o1", "note": "(configuration not stated)", "B-score": "16 (active)"},
      {"molecule": "CN(C)CCNc1ccc(-c2n[nH]c(=O)c3ccccc23)cc1[N+](=O)[O-]", "B-score": "inactive"},
      {"molecule": "CC(=O)c1ccc(N2CCN(S(=O)(=O)c3ccc4c(c3)CC(=O)N4C)CC2)cc1", "B-score": "inactive"},
      {"molecule": "Cc1ccc(/C=N/NC(=S)Nc2cccc(S(=O)(=O)N(C)C)c2)o1", "B-score": "inactive"},
      {"molecule": "C/C(=N/NC(=O)CCc1ccccc1)c1ccco1", "B-score": "inactive"},
      {"molecule": "c1ccc(Cc2ccc(OCCn3ccnc3)cc2)cc1", "B-score": "inactive"},
      {"molecule": "CC(=O)N1c2ccc(S(=O)(=O)N3CCC(C(=O)N4CCN(c5ccccc5)CC4)CC3)cc2CC1C", "note": "(configuration not stated)", "B-score": "inactive"},
      {"molecule": "COc1ccc(S(=O)(=O)NC(C)c2ccccc2)cc1C(=O)N1CCCCC1", "note": "(configuration not stated)", "B-score": "inactive"},
      {"molecule": "O=C(c1ccco1)N1CCN(C(=O)C2CCCN(S(=O)(=O)c3cccc4nsnc34)C2)CC1", "note": "(configuration not stated)", "B-score": "inactive"},
      {"molecule": "COc1ccccc1N(C)S(=O)(=O)c1ccc(C(=O)NC2CCCCCC2)cc1", "B-score": "inactive"},
      {"molecule": "CCCCOc1ccc(CSC(=N)N)cc1[N+](=O)[O-]", "B-score": "21 (active)"},
      {"molecule": "OCCNc1nc2ccccc2n1-c1ncnc2sc3c(c12)CCC3", "B-score": "inactive"},
      {"molecule": "CN(C)CCCN(Cc1cc2cc3c(cc2[nH]c1=O)OCCO3)C(=O)NC1CCCCC1", "B-score": "inactive"},
      {"molecule": "Cc1ccc(/C=N/NC(=S)NC2CCCCC2)o1", "B-score": "35 (active)"},
      {"molecule": "O=S(=O)(c1ccccc1)c1nc(-c2ccccc2)oc1NCCCN1CCOCC1", "B-score": "inactive"},
      {"molecule": "CC(C)Oc1ccc(CC(=O)NNC(=S)Nc2ccc(Br)cc2)cc1", "B-score": "inactive"},
      {"molecule": "CSc1ccccc1NC(=O)CN(C)CC(=O)Nc1ccc(Cl)cc1[N+](=O)[O-]", "B-score": "inactive"},
      {"molecule": "COC(=O)c1ccccc1N=Nc1c(C)[nH][nH]c1=O", "B-score": "59 (active)"},
      {"molecule": "CCOc1ccccc1NS(=O)(=O)c1c[nH]c(C(=O)OC)c1", "B-score": "inactive"},
      {"molecule": "CC(=O)c1ccccc1OCc1ccc(C(=O)c2ccccc2)cc1", "B-score": "inactive"},
      {"molecule": "CC1=C(C(=O)OCC2CCCCC2)C(c2ccc(F)cc2)NC(=O)N1", "note": "(configuration not stated)", "B-score": "inactive"},
      {"molecule": "C=C(C)COc1ccc(-c2ncncc2-c2ccc(OC)cc2)c(O)c1", "B-score": "inactive"},
      {"molecule": "Cc1ccc(NC(=S)NC(=O)c2ccc(-c3ccccc3)cc2)cc1", "B-score": "inactive"},
      {"molecule": "CC(C)CC(COCc1ccc(Cl)cc1)N1CCN(C(=O)c2ccc(C(F)(F)F)cc2)CCC1=O", "note": "(configuration not stated)", "B-score": "inactive"},
      {"molecule": "O=C(/C=C/c1ccc(Cl)c([N+](=O)[O-])c1)c1ccc(O)cc1", "B-score": "inactive"},
      {"molecule": "NC(=O)CSc1nnc(NC(=O)c2ccc3ccccc3c2)s1", "B-score": "inactive"},
      {"molecule": "O=S(=O)(c1ccc(Br)cc1)c1nc(-c2ccccc2)oc1N1CCOCC1", "B-score": "11 (active)"},
      {"molecule": "C=CCNC(=O)CC12CC3CC(C1)CC(CC(=O)NCC=C)(C3)C2", "B-score": "inactive"},
      {"molecule": "O=C1c2ccccc2C(=O)c2c1cccc2N1CCN(Cc2ccccc2)CC1", "B-score": "14 (active)"},
      {"molecule": "Cc1cc2cc3c(N)[nH]nc3nc2cc1C", "B-score": "11 (active)"},
      {"molecule": "C/C(=N\\NC(=O)c1cc(-c2ccc(O)cc2)nc2ccccc12)c1cccnc1", "B-score": "inactive"},
      {"molecule": "Brc1c(CSc2nncc3ccccc23)nc2ccccn12", "B-score": "inactive"},
      {"molecule": "CCc1ccc2c(c1)C1(NN=C(c3ccccc3)S1)C(=O)N2", "note": "(configuration not stated)", "B-score": "11 (active)"},
      {"molecule": "C/C(=C/c1ccccc1)C(=O)N1CCN(c2ccccc2)CC1", "B-score": "inactive"},
      {"molecule": "Cc1ccc(NC(=O)Cc2nnc(SCC(=O)Nc3nncs3)n2C)cc1", "B-score": "inactive"},
      {"molecule": "CCCCn1c(=S)[nH]c2ccccc2c1=O", "B-score": "inactive"},
      {"molecule": "O=C(CSc1ccc(-c2ccc(Br)cc2)nn1)NCC1CCCO1", "note": "(configuration not stated)", "B-score": "inactive"},
      {"molecule": "O=C(c1ccc(Cl)s1)N(Cc1nnc(-c2ccccc2Cl)o1)C1CC1", "B-score": "inactive"},
      {"molecule": "CN(C)CCOCCOc1ccc(Cl)c2ccccc12", "B-score": "inactive"},
      {"molecule": "COc1cc(C(=O)N2CCN(C)CC2)cc(OC)c1OC", "B-score": "inactive"},
      {"molecule": "C/C(=N\\NC(=S)NC1CCCCC1)c1ccc(C)o1", "B-score": "inactive"},
      {"molecule": "COC(=O)Cc1csc(/N=C/c2c(O)n(-c3cccc(C(F)(F)F)c3)c(=O)c3ccccc23)n1", "B-score": "inactive"},
      {"molecule": "O=C(NNC(=O)C1C2CCC(C2)C1C(=O)O)c1ccc(Cl)cc1", "note": "(configuration not stated)", "B-score": "inactive"}
    ]}
  ]
}
